In publication PMC7819943, “Rice protein-binding microarrays: a tool to detect cis-acting elements near promoter regions in rice”:
In all, about 39,000 sequences were measured (“fluorescence intensity (a.u.)”: median about 4,300, highest 2% from about 39,000 on). The sample as a whole holds a higher share of the highest values than the screen did.

Each sequence was assayed against T1, OsSMF1 (Oryza sativa, UniProt Q6ZLB0 1-436) (assay: protein-binding microarray (RPBM); PBS, 2% BSA, 51.3 ng/ul salmon testes DNA, 50 uM zinc acetate, 200 nM TF, 25 C, 1 h; high values mean tight binding). Details: protein: recombinant; tags: N-terminal polyhistidine and DsRed monomer fusion (pET32a); chain copies: 2; label: CyDye5-dUTP incorporated in the synthesized complementary strand; 3' TTTTT single-stranded linker to array surface; dsDNA, one strand shown.
T1 sequence: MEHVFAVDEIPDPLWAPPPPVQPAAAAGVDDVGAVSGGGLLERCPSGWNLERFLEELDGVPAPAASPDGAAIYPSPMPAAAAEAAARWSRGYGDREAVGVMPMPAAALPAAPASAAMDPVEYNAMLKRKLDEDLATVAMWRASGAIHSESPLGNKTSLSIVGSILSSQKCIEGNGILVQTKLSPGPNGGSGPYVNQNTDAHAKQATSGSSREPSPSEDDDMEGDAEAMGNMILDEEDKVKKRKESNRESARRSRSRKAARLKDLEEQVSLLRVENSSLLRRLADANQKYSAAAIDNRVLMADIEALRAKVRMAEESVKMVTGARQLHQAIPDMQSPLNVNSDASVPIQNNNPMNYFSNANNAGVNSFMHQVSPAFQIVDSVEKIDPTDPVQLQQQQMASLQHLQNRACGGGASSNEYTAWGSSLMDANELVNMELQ
Procedure, shortened: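 Ni–NTA purification followed expression in E. coli BL21-CodonPlus of transcription factors fused N-terminally to a polyhistidine tag and DsRed. At 200 nM in PBS with 2% BSA, salmon testes DNA and 50 µM zinc acetate, the protein was incubated for 1 h at 25 °C with a custom Agilent array that had been primer-extended with Cy5-dUTP and blocked with 2% BSA. After washing, the array was read on an Axon 4000B scanner. The binding signal is per-feature fluorescence intensity in arbitrary units.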

Sequence	binding signal
ACACATTCCATATCCTTGGACTAATTCACGAGACGAATCTCGGAGTCACCTAGTGCAG	40900 fluorescence intensity (a.u.)
CACTTGGTAATTACTTCTACTATGTCATCCTTATCATAATCGGAGTCACCTAGTGCAG	3200 fluorescence intensity (a.u.)
ACGGGCTCGTCGAGCTGCTCTGGTGCAATGGCCACGTCATCGGAGTCACCTAGTGCAG	28400 fluorescence intensity (a.u.)
CTGCTTGAATCCTTCTCGCTGAGCTGGCCTGCAGCCTTTTCGGAGTCACCTAGTGCAG	7190 fluorescence intensity (a.u.)
CACACAGCCGCCCTTGCCGACCGCCACCGCCGCAACCGCACGGAGTCACCTAGTGCAG	3300 fluorescence intensity (a.u.)
CGGTCGACCCACCGTCTGCCACGTCAGCTTGCCGCCCACCCGGAGTCACCTAGTGCAG	22800 fluorescence intensity (a.u.)
CGGATTCTCGTCGGCTTCGGCGACCGGAAGAGGAGAGGAGCGGAGTCACCTAGTGCAG	3230 fluorescence intensity (a.u.)
GAAGGAATTGGATTGAATCAGAAAGGGGATCGATTCGATGCGGAGTCACCTAGTGCAG	45200 fluorescence intensity (a.u.)
GGCAGGCTTGCACACAGGTGCAAAGATACGTGTGGCAGACCGGAGTCACCTAGTGCAG	3240 fluorescence intensity (a.u.)
GTATTGCTGCTGTGATGGAACAAGCTCAGCAGGGTGACATCGGAGTCACCTAGTGCAG	3290 fluorescence intensity (a.u.)
CGCTCTGCCGTCCGGCTCTCCGCGCGATGCTACGTGGCCGCGGAGTCACCTAGTGCAG	5480 fluorescence intensity (a.u.)
TTGGCGTGTGTGCAGCATTTGCGGCGGCGGCTGAGAAAGACGGAGTCACCTAGTGCAG	31100 fluorescence intensity (a.u.)
AACTCCGAGCGTTGCTATGGGAGTTCCGTAAAATAGTAATCGGAGTCACCTAGTGCAG	39300 fluorescence intensity (a.u.)
CGAACCGATGGTTGTGATTGTACGTGTCTACCTGATACGTCGGAGTCACCTAGTGCAG	5940 fluorescence intensity (a.u.)
CCATCCCATGGTGGGCCGGTTAGTTCTGTTCCTGGGCCATCGGAGTCACCTAGTGCAG	64400 fluorescence intensity (a.u.)
CAGACCAGGGTTACTCTCCTCAACATTCTTAGCTCATAGACGGAGTCACCTAGTGCAG	47700 fluorescence intensity (a.u.)
GTAGACGAAGACCTGGCAAGTCCTTGGGCTTAAATCTCACCGGAGTCACCTAGTGCAG	17800 fluorescence intensity (a.u.)
GGAGAGGGAGCGGGAGAGGGAGGATTGGAGGATGTGGGGACGGAGTCACCTAGTGCAG	15400 fluorescence intensity (a.u.)
TAAAATCTAGATGCAATGAGTTATTTCATATGATTTGAAACGGAGTCACCTAGTGCAG	17000 fluorescence intensity (a.u.)
TGTCCCCGAACCGGATCTGCCCGATGCTCGCCGTCAGCATCGGAGTCACCTAGTGCAG	4300 fluorescence intensity (a.u.)
CATTTCATATCAGAAGTGTGATCACTGTAACCCGCGGCGCCGGAGTCACCTAGTGCAG	64500 fluorescence intensity (a.u.)

Sequence	binding signal
AAGAAGTACGTCATATATTCAGTTTTATGTATTATTTTATCGGAGTCACCTAGTGCAG	3310 fluorescence intensity (a.u.)
ACCTGGTAACTGAACACAGGATGGAAACTCTGAATAATGACGGAGTCACCTAGTGCAG	3250 fluorescence intensity (a.u.)
CATGGTAGAAAATTAGATTATGGTGCATTTGCTGCAAATGCGGAGTCACCTAGTGCAG	3860 fluorescence intensity (a.u.)
GGACACCCGCTCCGCGTCGCGCGCACGCTAGAAGAACTCCCGGAGTCACCTAGTGCAG	3140 fluorescence intensity (a.u.)
TCGGGTGAGCGAGTGAGTGGGCGAGGAGGCGCGGCGGCGGCGGAGTCACCTAGTGCAG	3800 fluorescence intensity (a.u.)
GGGCTCCCAGTATAGCTTAGGTTGATTTAATTATGGTTAACGGAGTCACCTAGTGCAG	49500 fluorescence intensity (a.u.)
GCCATCCTCACGCACACGCCACGTGCTCGACGAAATGCCGCGGAGTCACCTAGTGCAG	4190 fluorescence intensity (a.u.)
CGGAGACGGGAGGCGAGGCGAGCGGCGCCGCGGAACGGGACGGAGTCACCTAGTGCAG	18600 fluorescence intensity (a.u.)
GCAAACAAAATATACCTGCCAAGTCAACTTCACGGCCGGACGGAGTCACCTAGTGCAG	4280 fluorescence intensity (a.u.)
ATTTGTAAACAATGTTACTATCACTTTATCAGATGAAGAACGGAGTCACCTAGTGCAG	34600 fluorescence intensity (a.u.)
GGTTGAATCAAATTGTTCCTCTGTTACACTTACACATCATCGGAGTCACCTAGTGCAG	3250 fluorescence intensity (a.u.)
CGTCCGTGCGAATGATTGCATCTGCGCGAGCGACGCCGTTCGGAGTCACCTAGTGCAG	3430 fluorescence intensity (a.u.)
GATGGCGGTTTTGCTGATGTGGCGTTGACGTGCCGACCCGCGGAGTCACCTAGTGCAG	13200 fluorescence intensity (a.u.)
TTGTTGAAGCAGTTTAATGTTAATAGTATACTAACATTAACGGAGTCACCTAGTGCAG	28600 fluorescence intensity (a.u.)
TTATTCATACATGTCACTGCCAGGCTGCTGTCTACTTCTTCGGAGTCACCTAGTGCAG	4950 fluorescence intensity (a.u.)
ATCCAATCTGAGCCGTCCGCTGTACACCGTAGATCTATATCGGAGTCACCTAGTGCAG	3450 fluorescence intensity (a.u.)
CCCACGGCGCAACGATGACGATGACGATGCCCTTCCGGCGCGGAGTCACCTAGTGCAG	46900 fluorescence intensity (a.u.)
CCCAACTGTTCTTTCCGTCACGTCACGCACAAGTCAAAATCGGAGTCACCTAGTGCAG	5230 fluorescence intensity (a.u.)
GGTGCAGTTCATCATATGTGTTAGACTAATTGAGTAATTGCGGAGTCACCTAGTGCAG	36500 fluorescence intensity (a.u.)
ACCAGTGCGCCACTGCCAGCGCAGCACCCGCCCGGTTTAACGGAGTCACCTAGTGCAG	3240 fluorescence intensity (a.u.)
ACCATCTCTCTCTCTCTCTCTGCATGCATATCTTCTCCTCCGGAGTCACCTAGTGCAG	3210 fluorescence intensity (a.u.)
